Sfp PPTase inh: blocks B. subtilis Sfp PPTase activity. Q9F4F7. Biochemical Sfp PPTase activity, qHTS. Potency, µM, without a hit: largest response in the series, negative = inhibition, hits mostly inhibitors. 3.5% of 310,000 active. AID 1490;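 further: the enzyme is Sfp with the accession as filed and its product quenches rhodamine fluorescence; 0% = enzyme reaction without inhibitor and -100% = no enzyme wells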
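Reaction rates are the 30-min fluorescence difference (ex 525, em 598 nm) in wells containing 15 nM Sfp, 5 uM rhodamine-CoA and 12.5 uM BHQ-2-YbbR at pH 7.6 with 10 mM MgCl2.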
12-LOX inh: blocks human arachidonate 12S-lipoxygenase | 1.1% of 580,000 active | purified 12hLO, xylenol orange hydroperoxide absorbance | AID 1671190 | P18054 | Potency, µM (highest dose often 108 µM), without a hit: at the highest dose activity change, negative = inhibition, most hits filed as inhibitors; further: on the % scale 0 is the no-effect control and ±100 the full control effect
Target sequence (P18054 whole entry, looked up): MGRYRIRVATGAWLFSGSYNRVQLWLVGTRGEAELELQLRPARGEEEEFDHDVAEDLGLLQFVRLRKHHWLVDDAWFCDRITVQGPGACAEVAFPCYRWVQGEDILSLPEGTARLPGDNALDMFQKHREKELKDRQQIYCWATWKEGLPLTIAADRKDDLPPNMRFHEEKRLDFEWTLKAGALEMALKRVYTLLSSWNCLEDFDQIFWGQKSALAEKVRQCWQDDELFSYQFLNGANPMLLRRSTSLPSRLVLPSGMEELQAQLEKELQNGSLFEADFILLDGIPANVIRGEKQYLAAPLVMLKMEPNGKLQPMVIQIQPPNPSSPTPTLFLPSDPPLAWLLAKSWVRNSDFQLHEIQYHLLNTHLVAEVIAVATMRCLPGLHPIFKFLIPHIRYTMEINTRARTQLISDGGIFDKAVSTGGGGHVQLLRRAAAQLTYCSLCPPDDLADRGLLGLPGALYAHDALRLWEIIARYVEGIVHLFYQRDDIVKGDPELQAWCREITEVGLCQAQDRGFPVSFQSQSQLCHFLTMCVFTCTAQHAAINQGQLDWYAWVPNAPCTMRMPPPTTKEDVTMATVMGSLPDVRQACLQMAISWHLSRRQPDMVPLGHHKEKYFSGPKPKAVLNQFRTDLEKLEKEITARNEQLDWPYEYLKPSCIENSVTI
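Purified human 12hLO at 150 nM in 25 mM Hepes, 0.01% Triton X-100, pH 7.0, preincubated 15 min at room temperature with compound. Reaction started with 40 uM arachidonic acid, 30 min at room temperature. Hydroperoxide measured by Fe-xylenol orange, 573/405 nm absorbance ratio.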
BAZ2B block: BAZ2B (human) inhibition | Q9UIF8 | AlphaScreen BAZ2B-H3K14Ac peptide displacement | Potency, µM (highest dose often 114 µM), inactives show top-dose activity change, negative = inhibition, most hits filed as inhibitors | 4.4% of 360,000 active | AID 504333; further: on the % scale 0 is the no-effect control and ±100 the full control effect; nearly all actives have a fitted effect of over 60% in size
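In this displacement format the biotinylated H3(5-23) peptide acetylated at Lys14 serves as ligand at 50 nM, with BAZ2B at 50 nM in PBS pH 7.4 containing 0.01% Tween-20. Donor and acceptor beads are 10 ug/mL final.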
HP1b binding inh: blocks HP1-beta chromodomain binding to methylated histone tails. Potency, µM (doses to about 114 µM), for inactives: at the top dose activity change, negative = inhibition, most hits filed as inhibitors. 0.56% of 390,000 active. AlphaScreen HP1-beta / biotin-H3K9me3 peptide binding. P83916; further: nearly all actives have a fitted effect of over 70% in size
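Compound inhibition of the preformed complex between 50 nM HP1-beta and 50 nM biotinylated H3K9me3 peptide was read by AlphaScreen. Buffer was PBS pH 7.4 with 0.01% Tween-20. Incubations ran 30 min at room temperature, with 10 ug/mL donor/acceptor beads.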
JMJD2A Tudor: inhibitors of human JMJD2A Tudor domain. O75164. AlphaScreen JMJD2A-Tudor / H3K4me3 peptide binding. Potency, µM (top dose mostly 114 µM), for the others: top-dose activity change, negative = inhibition, actives largely listed as inhibitors. 4.4% of 390,000 active. AID 504339; further: on the % scale 0 is the no-effect control and ±100 the full control effect; nearly all actives have a fitted effect of over 50% in size
G9a inh: G9a (human) methyltransferase inhibition. Q96KQ7. AID 504332. 8.8% of 350,000 active. G9a H3K9 monomethylation, AlphaScreen, 2 h. Potency, µM (series often up to 102 µM), inactives show at the top dose activity, negative = inhibition, hits mostly inhibitors; further: on the % scale 0 is the no-effect control and ±100 the full control effect; nearly all actives have a fitted effect of over 75% in size
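G9a (20 nM) preincubated 15 min RT with compounds, then 500 nM biotinylated H3K9 peptide and 20 uM SAM added; 2 h RT reaction. Monomethyl-H3K9 product detected by AlphaScreen with anti-H3K9me1 antibody, streptavidin donor and anti-rabbit IgG acceptor beads.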
* marks the source's active call; other numbers are inactive results; ? = inconclusive; . = no result shown; [ ] = dose if it differs, or a comment. This is a sample that favours compounds with a hit; in the whole collection about 8.7% have one here. The call rests on the fitted dose curve; in most records, active means well fitted curve in the direction sought with a large enough effect; inconclusive means small, poorly fitted or top-dose-only effect, or another doubt; inactive means no such curve, though single readings can be large; an effect the other way counts as inactive or inconclusive. Potency means the concentration at half of the fitted maximal effect.

SMILES	Sfp PPTase inh	12-LOX inh	BAZ2B block	HP1b binding inh	JMJD2A Tudor	G9a inh
Cc1ncc(S(=O)(=O)c2ccccc2)c(-c2ccccc2)n1	17%	-5%	-10%	27%	22%	?
O=C1CC2CS(=O)(=O)CC2N1c1ccc(N2CCOCC2)cc1 (stereo unspecified)	.	20%	.	.	.	.
O=C(Nc1nnc(-c2cccs2)o1)C1CC1	?	1%[57.4 µM]	?	27%	50µM*	50µM*
CC1CCN(C(=S)c2ccc(O)cc2)CC1	56µM*	0%	8%[57.1 µM]	-3%	-31%	35µM*
C=CCNC(=O)CC1Nc2c3ccccc3nc(=S)n2C1=O (stereo unspecified)	?	18µM*	-22%	46%	0%	35µM*
Cc1cccc(OC[C@H]2C[C@@H](NC(=O)c3ccc(C#N)cc3)[C@H](O)[C@@H]2O)n1	.	25µM*	.	.	.	.
S=C(Nc1ccccc1)c1ccccc1	.	-22%	.	.	.	.
CCOC(=O)/C(C#N)=C/c1c(Oc2cccc(C)c2)nc2c(C)cccn2c1=O	89µM*	5%	-1%	30%	-7%	26%[59 µM]
Cc1ccc(C(=O)COC(=O)c2cn3ccccc3n2)cc1	16%	0%	-4%	35%	-15%	-3%
COc1ccc(C(=S)N2CCCC2)cc1	7%	?	-35%	41%	10%[57.1 µM]	?
Cc1ccc(NC(CC(=O)c2ccccc2)C(=O)O)cc1Cl (stereo unspecified)	?	?	-8%	14%	-22%[11.4 µM]	.
COC(=O)CC1=NN(c2ccc(OC)cc2)C(=O)/C1=C\c1ccc(Cl)cc1	6%	?	50µM*	?	?	20µM*
COc1cc(Br)c(/C=N/O)cc1OC	.	-59%	.	.	.	.
C=C(COC(C)=O)C1Cc2c(ccc3c2OC2COc4cc(OC)c(OC)cc4C2C3=O)O1 (stereo unspecified)	.	-26%	.	.	.	.
Cc1nn(CCO)c2ncc(C(=O)c3cc(F)ccc3O)cc12	4%	-19%	4%	14%	11%	50µM*
COc1cc(Nc2cc3c(cn2)cc(-c2cnn(C)c2)n3Cc2ccccc2)cc(OC)c1OC	.	-20%	.	.	.	.
COc1ccccc1C(=O)Nc1ncc2c(n1)CC(c1ccco1)CC2=O (stereo unspecified)	-26%	?	50µM*	8%	-30%	50µM*
CC(Sc1ccc2nnc(-c3ccc(F)cc3)n2n1)C(=O)O (stereo unspecified)	-2%	?	-11%	-16%	?	3.5µM*
C=CCNC(=O)NC(=O)CN(CC)Cc1cccs1	.	18%	.	.	.	.
Cc1sc(NC(=O)CC2(CC(=O)O)CCCCC2)c(C(N)=O)c1-c1ccccc1	.	29%	.	.	.	.
COc1ccc2[nH]c(=O)c(CNc3ccccc3OC)cc2c1	16µM*	0%	?	-15%	?	35µM*
COc1ccc(N2CCN(C(=O)C(=O)c3c[nH]c4ccccc34)CC2)cc1	18%	?	?	-9%[57 µM]	?	45µM*
CCc1cccc(C)c1NC(=S)NCc1ccc2c(c1)cc(C)n2C	9%	?	25µM*	-18%	50µM*	40µM*
O=C(CCc1ccc(S(=O)(=O)N2CCOCC2)cc1)N/N=C/c1ccc(O)c(O)c1O	22µM*	0%	?	?	79µM*	7.9µM*
CC1=C(C#N)C(=O)OC(C)(C)C1	-4%	0%	9%	38%	5%	13µM*
SMILES	Sfp PPTase inh	12-LOX inh	BAZ2B block	HP1b binding inh	JMJD2A Tudor	G9a inh
C=CCn1cc(/C=C/c2cc[n+](C)cc2)c2ccccc21	-11%	?	50µM*	-5%	-12%	50µM*
Cc1cc(C)c(NC(=O)CN(C)CC(=O)Nc2cccc(S(=O)(=O)N(C)c3ccccc3)c2)c(C)c1	.	?	.	?	7.1µM*	.
COC1CN(c2ccc(C)cc2)C12CCN(C(=O)c1ccncc1)CC2 (stereo unspecified)	.	-2%	.	.	.	.
CCOc1ccc(S(=O)(=O)N2CCOCC2)cc1NC(=O)C1=COCCO1	.	-1%	34%	14%	-1%	-4%
O=C(Nc1ccccc1)O[C@@H]1CO[C@H]2[C@@H]1OC[C@@H]2n1nnnc1-c1ccc2c(c1)OCCO2	.	2%	.	.	.	.
Cc1cccc(Nc2nc(N)c([N+](=O)[O-])c(NCCO)n2)c1	12%	?	-5%	45%	-21%	-6%
COc1cccc(C2C(C(=O)Nc3ccccc3)=C(C)N=c3s/c(=C/c4ccc(OCC(=O)O)cc4)c(=O)n32)c1 (stereo unspecified)	1%	-25%	-13%	-2%	-26%	16%[59 µM]
COc1ccc(O)c(/C=c2/sc3nc4cc(C)c(C)cc4n3c2=O)c1	8.9µM*	?	-8%	?	?	2.5µM*
CCCc1nc2ccc(C)cn2c1Cc1ccsc1	.	20%	.	.	.	.
N#Cc1cccnc1NCCCNc1ccccn1	.	9%	.	.	.	.
O=c1cccccc1NN=C1CCCCC1	?	?	?	20%	?	.
CNC(=O)/C(C#N)=C/c1c(N2CCN(c3ccccc3)CC2)nc2c(C)cccn2c1=O	15%	-14%	-2%	-16%	-14%	20%[2.33 µM]
CC(=O)c1ccccc1NC(=O)c1ccccc1-c1ccccc1	.	0%	.	.	.	.
N#Cc1ccccc1NCc1ccccn1	.	11%	.	.	.	.
COc1ccc(C2=C(Nc3ccc(C)cc3C)c3ccccc3C2=O)cc1	.	?	-25%	-20%	28µM*	?
CC(C)=C1C2CCC1C(C(=O)Nc1cc(C)cc(C)c1)C2C(=O)O (stereo unspecified)	-18%	?	-31%	43%	1%	40µM*
Cc1ccc2c(CN(C)CCOc3cccc(Cl)c3)cc(=O)oc2c1	.	-17%	.	.	.	.

Screens (PubChem)
